Drawing on the supplement of paper PMC10849652, this text covers log2 fold change for 14 targets.

Targets with a hit are over-represented here; the source holds about 8,800 in all. About 0.5% of all pairs of compound and target were hits. A number with no mark means an inactive call.

Chain of UniProt Q9UL54 (Q9UL54 whole entry, looked up): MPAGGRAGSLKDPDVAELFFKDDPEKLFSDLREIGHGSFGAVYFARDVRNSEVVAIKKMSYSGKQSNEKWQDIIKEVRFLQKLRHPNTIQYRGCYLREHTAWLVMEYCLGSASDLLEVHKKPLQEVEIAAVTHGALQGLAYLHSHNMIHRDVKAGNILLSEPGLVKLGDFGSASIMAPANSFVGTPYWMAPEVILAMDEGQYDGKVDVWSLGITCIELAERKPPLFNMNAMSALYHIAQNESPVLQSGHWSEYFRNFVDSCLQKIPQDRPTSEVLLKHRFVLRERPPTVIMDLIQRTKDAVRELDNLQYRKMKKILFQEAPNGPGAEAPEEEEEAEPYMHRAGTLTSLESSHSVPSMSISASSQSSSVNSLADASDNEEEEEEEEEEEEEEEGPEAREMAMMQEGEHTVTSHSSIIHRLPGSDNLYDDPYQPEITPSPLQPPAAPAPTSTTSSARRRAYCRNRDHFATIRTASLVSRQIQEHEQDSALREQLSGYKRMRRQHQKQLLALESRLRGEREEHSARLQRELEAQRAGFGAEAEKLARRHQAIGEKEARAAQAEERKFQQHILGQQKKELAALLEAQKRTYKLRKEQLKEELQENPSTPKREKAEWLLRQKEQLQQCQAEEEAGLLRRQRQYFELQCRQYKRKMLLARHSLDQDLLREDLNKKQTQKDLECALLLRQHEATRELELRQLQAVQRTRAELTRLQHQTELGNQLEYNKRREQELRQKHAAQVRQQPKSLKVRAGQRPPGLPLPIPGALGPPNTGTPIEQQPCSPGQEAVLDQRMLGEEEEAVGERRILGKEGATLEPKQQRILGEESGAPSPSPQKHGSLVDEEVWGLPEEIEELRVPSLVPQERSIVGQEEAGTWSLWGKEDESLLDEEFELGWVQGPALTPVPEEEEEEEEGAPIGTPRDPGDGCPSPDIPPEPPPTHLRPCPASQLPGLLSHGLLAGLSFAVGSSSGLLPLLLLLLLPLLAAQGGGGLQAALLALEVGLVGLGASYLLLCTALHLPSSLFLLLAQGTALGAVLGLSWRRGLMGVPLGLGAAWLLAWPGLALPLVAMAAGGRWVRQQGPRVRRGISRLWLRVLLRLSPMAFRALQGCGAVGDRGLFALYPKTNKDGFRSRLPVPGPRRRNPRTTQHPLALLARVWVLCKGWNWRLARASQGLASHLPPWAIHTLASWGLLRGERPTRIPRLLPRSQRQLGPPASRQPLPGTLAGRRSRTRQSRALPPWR
Chain of UniProt Q8NDV3 (Q8NDV3 whole entry, looked up): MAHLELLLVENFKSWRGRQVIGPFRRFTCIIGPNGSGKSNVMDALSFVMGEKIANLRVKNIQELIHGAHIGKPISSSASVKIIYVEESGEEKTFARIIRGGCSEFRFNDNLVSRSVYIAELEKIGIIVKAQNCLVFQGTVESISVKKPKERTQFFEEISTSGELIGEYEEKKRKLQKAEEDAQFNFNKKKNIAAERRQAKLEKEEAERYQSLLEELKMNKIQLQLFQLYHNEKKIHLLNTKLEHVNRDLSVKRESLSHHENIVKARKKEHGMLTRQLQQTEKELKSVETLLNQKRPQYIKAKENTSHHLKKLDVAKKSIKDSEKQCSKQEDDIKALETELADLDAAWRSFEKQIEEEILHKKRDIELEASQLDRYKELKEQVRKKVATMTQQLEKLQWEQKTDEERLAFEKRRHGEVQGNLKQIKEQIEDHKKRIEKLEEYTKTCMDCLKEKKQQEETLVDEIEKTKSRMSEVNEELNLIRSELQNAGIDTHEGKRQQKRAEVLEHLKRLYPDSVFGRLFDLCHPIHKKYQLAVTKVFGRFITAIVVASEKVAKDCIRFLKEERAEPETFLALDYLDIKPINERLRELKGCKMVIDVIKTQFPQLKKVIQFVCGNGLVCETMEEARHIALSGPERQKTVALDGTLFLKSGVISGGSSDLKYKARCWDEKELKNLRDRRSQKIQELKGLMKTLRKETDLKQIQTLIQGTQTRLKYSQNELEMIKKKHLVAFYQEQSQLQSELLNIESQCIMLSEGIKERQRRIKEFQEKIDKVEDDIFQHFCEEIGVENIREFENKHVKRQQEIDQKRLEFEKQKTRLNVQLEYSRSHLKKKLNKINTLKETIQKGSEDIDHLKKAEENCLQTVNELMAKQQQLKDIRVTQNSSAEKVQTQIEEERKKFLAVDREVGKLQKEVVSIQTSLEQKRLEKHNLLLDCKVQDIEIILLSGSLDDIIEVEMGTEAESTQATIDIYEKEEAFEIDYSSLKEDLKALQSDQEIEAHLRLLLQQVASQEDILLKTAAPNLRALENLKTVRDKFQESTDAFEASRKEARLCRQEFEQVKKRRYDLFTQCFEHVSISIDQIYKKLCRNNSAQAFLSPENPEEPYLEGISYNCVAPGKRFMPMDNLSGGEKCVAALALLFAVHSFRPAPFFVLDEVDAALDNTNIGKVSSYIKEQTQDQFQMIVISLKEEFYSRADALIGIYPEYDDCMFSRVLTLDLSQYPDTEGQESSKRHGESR
Chain of UniProt Q15506 (Q15506 whole entry, looked up): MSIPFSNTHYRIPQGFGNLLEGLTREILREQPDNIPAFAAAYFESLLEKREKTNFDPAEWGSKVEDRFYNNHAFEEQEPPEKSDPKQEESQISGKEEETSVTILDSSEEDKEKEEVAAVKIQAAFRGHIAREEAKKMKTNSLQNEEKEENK
Chain of UniProt Q15527 (Q15527 whole entry, looked up): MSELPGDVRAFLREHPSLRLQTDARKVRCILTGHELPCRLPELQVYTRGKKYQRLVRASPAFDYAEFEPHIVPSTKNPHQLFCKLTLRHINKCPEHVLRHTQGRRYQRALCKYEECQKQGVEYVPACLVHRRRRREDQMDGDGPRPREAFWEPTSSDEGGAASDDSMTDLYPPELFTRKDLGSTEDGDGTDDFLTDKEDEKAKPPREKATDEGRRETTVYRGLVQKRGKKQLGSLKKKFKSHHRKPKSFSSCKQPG
Chain of UniProt Q13188 (Q13188 whole entry, looked up): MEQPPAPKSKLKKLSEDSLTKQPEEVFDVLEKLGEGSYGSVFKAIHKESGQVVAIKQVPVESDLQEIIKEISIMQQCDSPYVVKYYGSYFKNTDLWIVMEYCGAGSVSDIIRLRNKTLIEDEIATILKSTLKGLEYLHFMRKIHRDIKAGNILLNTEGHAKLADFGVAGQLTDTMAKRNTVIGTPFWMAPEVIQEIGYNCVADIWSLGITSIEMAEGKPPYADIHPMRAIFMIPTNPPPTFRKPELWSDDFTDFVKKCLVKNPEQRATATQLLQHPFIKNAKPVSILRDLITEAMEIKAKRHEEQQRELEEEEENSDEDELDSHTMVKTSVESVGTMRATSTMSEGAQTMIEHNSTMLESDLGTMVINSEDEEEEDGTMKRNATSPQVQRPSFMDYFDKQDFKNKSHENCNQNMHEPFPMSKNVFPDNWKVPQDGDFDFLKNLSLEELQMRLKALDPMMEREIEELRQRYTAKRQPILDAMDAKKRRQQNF
Chain of UniProt Q9H7B4 (Q9H7B4 whole entry, looked up): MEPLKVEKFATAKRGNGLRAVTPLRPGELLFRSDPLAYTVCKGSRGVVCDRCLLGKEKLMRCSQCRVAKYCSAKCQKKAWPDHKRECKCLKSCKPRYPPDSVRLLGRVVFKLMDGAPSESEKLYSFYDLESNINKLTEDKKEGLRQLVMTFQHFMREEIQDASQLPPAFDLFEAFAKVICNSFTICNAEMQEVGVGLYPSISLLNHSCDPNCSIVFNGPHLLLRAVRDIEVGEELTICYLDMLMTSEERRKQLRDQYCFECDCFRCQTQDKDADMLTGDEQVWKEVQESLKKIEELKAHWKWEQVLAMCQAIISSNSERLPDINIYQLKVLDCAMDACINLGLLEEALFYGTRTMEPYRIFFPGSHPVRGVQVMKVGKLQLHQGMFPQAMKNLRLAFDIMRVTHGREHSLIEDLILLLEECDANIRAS
Chain of UniProt Q07617 (Q07617 whole entry, looked up): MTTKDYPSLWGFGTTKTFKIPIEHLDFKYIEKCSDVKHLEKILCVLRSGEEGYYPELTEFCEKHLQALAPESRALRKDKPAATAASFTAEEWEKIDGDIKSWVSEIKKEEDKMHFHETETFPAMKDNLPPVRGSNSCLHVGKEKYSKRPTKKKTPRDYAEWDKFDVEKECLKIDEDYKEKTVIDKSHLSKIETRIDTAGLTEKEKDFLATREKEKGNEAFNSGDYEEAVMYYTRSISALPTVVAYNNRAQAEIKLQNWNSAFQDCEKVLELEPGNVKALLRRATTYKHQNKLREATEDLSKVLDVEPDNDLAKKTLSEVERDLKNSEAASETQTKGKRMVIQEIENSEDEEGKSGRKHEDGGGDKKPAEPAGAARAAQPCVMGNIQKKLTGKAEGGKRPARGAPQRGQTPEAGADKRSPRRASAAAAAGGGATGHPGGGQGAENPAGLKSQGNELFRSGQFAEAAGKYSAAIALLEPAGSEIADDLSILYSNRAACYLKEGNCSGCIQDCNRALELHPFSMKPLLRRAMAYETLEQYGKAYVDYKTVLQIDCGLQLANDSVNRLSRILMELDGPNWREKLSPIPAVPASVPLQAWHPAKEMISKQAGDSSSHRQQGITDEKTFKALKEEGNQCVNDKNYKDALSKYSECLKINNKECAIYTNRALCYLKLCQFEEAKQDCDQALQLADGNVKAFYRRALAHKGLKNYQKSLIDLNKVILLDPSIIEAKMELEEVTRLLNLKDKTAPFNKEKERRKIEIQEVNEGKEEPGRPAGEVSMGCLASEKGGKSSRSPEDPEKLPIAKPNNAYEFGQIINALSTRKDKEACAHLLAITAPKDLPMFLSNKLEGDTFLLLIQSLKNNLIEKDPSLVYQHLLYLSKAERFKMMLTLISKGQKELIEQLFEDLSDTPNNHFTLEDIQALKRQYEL
Chain of UniProt Q9NZ72 (Q9NZ72 whole entry, looked up): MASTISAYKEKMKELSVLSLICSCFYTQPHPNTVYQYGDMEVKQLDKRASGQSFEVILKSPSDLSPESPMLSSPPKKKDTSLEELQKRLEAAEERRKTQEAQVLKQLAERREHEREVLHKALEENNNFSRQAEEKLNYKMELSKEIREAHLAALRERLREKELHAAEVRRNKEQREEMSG

Compound in this experiment: CNC(=O)c1ccc(Nc2ncc(C(F)(F)F)c(NCc3nccnc3N(C)S(C)(=O)=O)n2)cc1 [defactinib]
Briefly: log2 fold change, soluble protein after heating vs DMSO (PISA); higher = thermal stabilisation; K562 lysate, 10 uM; active = over 0.2 and 3.5 SD of the protein, either way, in both replicates (recomputed). A digest of the protocol: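 The values are log-two fold changes in thermal stability compared with solvent controls and come from duplicates. They were obtained by TMTpro 16plex LC-MS/MS, with channel sums equalised, on the supernatant after 21,000xg for 90 min. That supernatant came from crude K562 extract at 1 mg/mL protein treated with 10 μM compound for 30 min, heated for 3 min across 48°C-58°C, pooled and brought to 0.5% NP-40 at 4°C.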
As to TAF1B (UniProt Q53T94), the log2 fold change was -0.024.
The same measure for SNRPD2 (UniProt K7EJB5): -0.074; for STK3 isoform 2 (UniProt Q13188): 0.205; for TARDBP (UniProt K7EN94): -0.197.
Then SLC22A18 (UniProt Q96BI1), with -0.076; and SIN3B (UniProt O75182), with 0.185; and SPAG1 (UniProt Q07617), with -0.014.
The same measure for SURF2 (UniProt Q15527): 0.016.
On to SMYD3 (UniProt Q9H7B4), for which the log2 fold change is 0.036.
Turning to TAOK2 (UniProt Q9UL54), the log2 fold change is -0.001.
Then STMN3 (UniProt Q9NZ72), with 0.023; and SPA17 (UniProt Q15506), with 0.056.
The same measure for SMC1B isoform 3 (UniProt Q8NDV3): 0.147; for TAF11 (UniProt Q15544): -0.151.
